# Compounds with a hit are over-represented: about 4.1% of the library has one in this group of screens.
# ssDAF12 agonist – S. stercoralis DAF-12 activation, primary screen; HEK293 ssDAF-12/GRIP1 lit1-tk-luc reporter, luminescence; % of 3 µM dafachronic acid response; activation, % at 6.8 µM; hit rate 1% among 370,000;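 active = activation above the mean over all tested compounds plus 3 SD, cut at about 0.9% in these data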;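 also: 0% = DMSO-only wells and 100% = 3 µM delta7-dafachronic acid wells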
# DAX1 inh-1 – inhibitors of DAX1 repression of SF-1 activated StAR promoter. HEK293T StAR-luciferase reporter, SF-1/DAX-1 repression relief. inhibition, % at 6.8 µM. hit rate 1.1% among 370,000. AID 652010;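 active = inhibition above the mean over all tested compounds plus 3 SD, cut at about 3.6% in these data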;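 also: 0% = DAX-1 cells with DMSO and 100% = cells lacking DAX-1 with DMSO; higher inhibition means more luminescence from relief of DAX-1 repression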
# hcDAF-12 act – activators of H. contortus DAF-12 nuclear receptor; HEK293 hcDAF-12 lit1-tk-luc reporter, luminescence; 0% DMSO, 100% Δ7-dafachronic acid; activation, % at 6.8 µM; hit rate 1.4% among 370,000;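 active = activation above the mean of all tested compounds plus 3 SD, cut at about 5.5% in these data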;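 also: 100% = response to 3 µM Δ7-dafachronic acid high control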
# hgDAF-12 ag – agonists of H. glycines DAF-12 nuclear receptor | AID 687014 | activation, % at 6.8 µM | HEK293 GAL4-hgDAF12 UAS-luciferase reporter, agonist luminescence; normalized to butyrate control | hit rate 1.8% among 370,000;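 active = activation above a cutoff set at the mean of all screened compounds plus 3 SD, cut at about 10% in these data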;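 also: 0% = DMSO wells and 100% = sodium butyrate wells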
# DAX1 inh-2 – inhibitors of human orphan nuclear receptor DAX1 (NR0B1) | HEK293 Gal4-DAX1 luciferase reporter, luminescence | hit rate 0.99% among 340,000 | P51843 | inhibition, % at 6.75 µM | AID 504766;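 active = inhibition above the mean over all tested compounds plus 3 SD, cut at about 4.2% in these data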;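 also: 0% = DAX1-transfected cells with DMSO and 100% = empty-vector control cells with DMSO; inhibition shows as a rise in luminescence from relieved DAX1 repression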
# Target sequence (P51843 207-470 limits assumed): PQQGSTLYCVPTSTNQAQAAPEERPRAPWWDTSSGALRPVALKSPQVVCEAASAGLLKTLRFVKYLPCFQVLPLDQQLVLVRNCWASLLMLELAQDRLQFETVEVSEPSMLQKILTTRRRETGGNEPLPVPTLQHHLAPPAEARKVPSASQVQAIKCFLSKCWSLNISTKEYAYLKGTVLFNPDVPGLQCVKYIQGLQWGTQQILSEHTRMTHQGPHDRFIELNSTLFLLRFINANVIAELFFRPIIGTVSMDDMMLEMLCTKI
# Starred values were filed as active, the others as inactive; · = no result given.
SMILES,ssDAF12 agonist,DAX1 inh-1,hcDAF-12 act,hgDAF-12 ag,DAX1 inh-2
Oc1ccc(-c2csc(Nc3ccccn3)n2)cc1,0.1,0.9,4.8,11.4*,4.7*
Cc1ccccc1S(=O)(=O)N1CCC(c2nc3ccccc3o2)CC1,-1.4,-0.1,-2.7,-1.3,·
Cn1c2ccc(F)cc2c2ncn(CCN3CCOCC3)c(=O)c21,-0.3,0.1,2.8,2.5,7.2*
O=C1C(Cl)=C(Nc2ccccc2O)C(=O)N1c1ccccc1,0.2,-0.2,4.7,7.8,2.1
O=C(NC1CCCCC1)O[C@H]1CC[C@@]23CCCN2C(=O)CCC[C@H]3C1,-1.6,·,-0.3,-3.0,·
Cc1ccc(CNC[C@@]23CO[C@H](c4ccc(Cl)cc4)N2[C@@H](c2ccc(Cl)cc2)SC3)o1,-1.3,0.0,-2.7,-1.2,·
CCCCNc1cccc2c1S(=O)(=O)N[C@H](C)CO2,-0.8,-0.1,0.6,2.1,·
COc1ccc(C2NCCc3c2[nH]c2ccccc32)cc1CSc1nc2ccccc2s1 (stereo not given),0.5,0.6,5.7*,2.0,-0.1
CCCCC[C@@H](C)N1C[C@@H](COCc2ccccc2)Oc2cc(N3CCC[C@H]3CO)ccc2S1(=O)=O,0.9*,-0.9,0.6,0.9,·
CC(=O)c1ccc(OCc2cc(C(=O)N(C)Cc3ccccn3)no2)cc1,1.0*,4.0*,4.2,9.3,0.1
O=C(CN1CCCCCC1)Nc1cccc(NC(=O)CN2CCCCCC2)c1,-1.5,0.0,-1.6,-0.6,4.5*
CC1(C)CC2CC(C)(CN2C(=O)COC(=O)c2cccnc2Cl)C1 (stereo not given),-0.9,0.8,-1.2,-1.4,0.8
O=C(CCCC(=O)c1ccc(F)cc1)c1ccc(F)cc1,0.6,1.8,2.1,8.1,4.8*
O=C(CN1C(=O)c2ccc([N+](=O)[O-])cc2C1=O)NC1CCS(=O)(=O)C1 (stereo not given),-1.1,-0.2,1.0,-2.3,5.6*
CC(C)(C)OC(=O)N/N=C\c1ccc(OC(=O)c2ccco2)cc1,-0.3,2.0,6.2*,11.3*,-0.2
CCCC(=O)N1CCC[C@]2(CC[C@@H](CCC#N)O2)C1,-1.4,0.3,0.7,-1.3,·
COC(=O)[C@H](CC(C)C)N(Cc1cn(Cc2ccccc2)nn1)S(=O)(=O)c1ccc(F)cc1Br,-1.8,-0.3,-4.5,-4.2,·
O=C(Cn1nc(C(=O)O)c2ccccc2c1=O)Nc1ccc(Br)cc1,1.1*,-0.1,1.5,-2.7,-1.0
Cc1ccnc(Nc2nc(-c3ccc(F)cc3)cs2)c1,-1.0,0.8,6.4*,12.2*,0.4
Cc1ccc(S(=O)(=O)N2CCC(C(=O)NCc3cccs3)CC2)cc1,-1.5,-0.5,-0.4,0.2,·
COc1ccccc1C1CC(=O)Oc2cc(O)ccc21 (stereo not given),-1.8,4.0*,-1.3,1.0,0.2
O=C(c1ccc(Br)cc1)N1CCC(C(=O)N2CCN(c3ccccc3)CC2)CC1,-1.1,-0.3,-2.3,0.8,-0.4
CCN(C(=O)CN1CCN(c2nc(-c3ccccc3)cs2)CC1)c1ccccc1C,-2.0,-1.9,-2.1,-5.2,·
CCn1c(SCC#N)nc2ccccc2c1=O,-1.0,-0.1,-1.3,-2.1,5.2*
CC(=O)c1ccc(N2C(=NC(=O)COc3ccccc3)SC3CS(=O)(=O)CC32)cc1 (stereo not given),-1.2,0.3,1.9,2.3,5.5*

# From PubChem BioAssay
